# Measured values as given in the supplement of paper PMC4022240.
# ± gives the standard deviation.
# T1: HaloTag-ATRX ADD domain (163-292)
# T1 chain: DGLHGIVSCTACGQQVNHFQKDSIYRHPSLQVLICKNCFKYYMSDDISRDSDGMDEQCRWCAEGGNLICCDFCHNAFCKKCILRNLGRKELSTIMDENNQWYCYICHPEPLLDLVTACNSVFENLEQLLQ
# B1: H3 30-42 P A T G G V Kme2 Kac P H R Y R (peptide)
# chain: PATGGVKKPHRYR
# B2: H3 30-42 P A T G G V Kme Kme P H R Y R (peptide)
# chain: PATGGVKKPHRYR
# B3: H3 30-42 P A Tph G G V Kme3 K P H R Y R (peptide)
# chain: PATGGVKKPHRYR
# B4: H3 30-42 P A Tph G G V Kme2 K P H R Y R (peptide)
# chain: PATGGVKKPHRYR
# B5: H3 30-42 P A T G G V K Kac P H R Y R (peptide)
# chain: PATGGVKKPHRYR
# B6: H3 30-42 P A Tph G G V K K P H R Y R (peptide)
# chain: PATGGVKKPHRYR
# B7: H3 30-42 P A T G G V Kme3 Kme2 P H R Y R (peptide)
# chain: PATGGVKKPHRYR
# B8: H3 30-42 P A T G G V Kme2 Kme2 P H R Y R (peptide)
# chain: PATGGVKKPHRYR
# B9: H3 30-42 P A Tph G G V Kac K P H R Y R (peptide)
# chain: PATGGVKKPHRYR
# B10: H3 30-42 P A T G G V Kme3 Kac P H R Y R (peptide)
# chain: PATGGVKKPHRYR
# Columns and labels:
# Test in all cases: peptide microarray binding signal (635 nm), min-max normalized on array (fraction of array maximum); higher = stronger binding
# Conditions in all cases: peptide region: H3 30-42
# [1] = target: T1, HaloTag-ATRX ADD domain (163-292)
# In short: (§1)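 Triplicate spots of histone 13-mer peptide–cellulose conjugates with a Cy3 tracer were printed on nitrocellulose and probed for 1 h at 4°C with biotin-labelled HaloTag reader fusions (10 nM to 1 μM) plus streptavidin-Alexa Fluor 647 or rabbit histone antibodies (1:10,000 to 1:2,000) plus anti-rabbit Alexa 647. An Axon GenePix 4000B read the 635 nm channel. Binding signal is the spot-triplicate mean intensity after min-max scaling within each library.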
# [2] = target: HaloTag-ING2 PHD (mouse Ing2 200-280)
# In short: as §1
# [3] = target: anti-H3K4me3 antibody ab8580
# In short: as §1
# [4] = target: anti-H3K9me3 antibody ab8898
# In short: as §1
# [5] = peptide modifications: H3K36me2 H3K37ac, binder concentration: 1:2,000 dilution
# [6] = peptide modifications: H3K36me2 H3K37ac, binder concentration: 1:10,000 dilution
# [7] = peptide modifications: H3K36me1 H3K37me1, binder concentration: 1:2,000 dilution
# [8] = peptide modifications: H3K36me1 H3K37me1, binder concentration: 1:10,000 dilution
# [9] = peptide modifications: H3T32ph H3K36me3, binder concentration: 1:2,000 dilution
# [10] = peptide modifications: H3T32ph H3K36me3, binder concentration: 1:10,000 dilution
# [11] = peptide modifications: H3T32ph H3K36me2, binder concentration: 1:2,000 dilution
# [12] = peptide modifications: H3T32ph H3K36me2, binder concentration: 1:10,000 dilution
# [13] = peptide modifications: H3K37ac, binder concentration: 1:2,000 dilution
# [14] = peptide modifications: H3K37ac, binder concentration: 1:10,000 dilution
# [15] = peptide modifications: H3T32ph, binder concentration: 1:2,000 dilution
# [16] = peptide modifications: H3T32ph, binder concentration: 1:10,000 dilution
# [17] = peptide modifications: H3K36me3 H3K37me2, binder concentration: 1:2,000 dilution
# [18] = peptide modifications: H3K36me3 H3K37me2, binder concentration: 1:10,000 dilution
# [19] = peptide modifications: H3K36me2 H3K37me2, binder concentration: 1:2,000 dilution
# [20] = peptide modifications: H3K36me2 H3K37me2, binder concentration: 1:10,000 dilution
# [21] = peptide modifications: H3T32ph H3K36ac, binder concentration: 1:2,000 dilution
# [22] = peptide modifications: H3T32ph H3K36ac, binder concentration: 1:10,000 dilution
# [23] = peptide modifications: H3K36me3 H3K37ac, binder concentration: 1:2,000 dilution
# [24] = peptide modifications: H3K36me3 H3K37ac, binder concentration: 1:10,000 dilution
binder,measurement,setting,value
B1,peptide microarray binding signal,"[1]; peptide modifications: H3K36me2 H3K37ac, binder concentration: 50 nM",0.00094 ± 1.9e-05
same,peptide microarray binding signal,"[1]; peptide modifications: H3K36me2 H3K37ac, binder concentration: 500 nM",0.000857 ± 1.5e-05
same,peptide microarray binding signal,"[2]; peptide modifications: H3K36me2 H3K37ac, binder concentration: 10 nM",0.0544 ± 0.07
same,peptide microarray binding signal,"[2]; peptide modifications: H3K36me2 H3K37ac, binder concentration: 100 nM",0.00354 ± 0.00098
same,peptide microarray binding signal,[3]; [5],0.000529 ± 1.4e-05
same,peptide microarray binding signal,[3]; [6],0.000685 ± 4.7e-05
same,peptide microarray binding signal,[4]; [5],0.000438 ± 1.5e-05
same,peptide microarray binding signal,[4]; [6],0.000461 ± 8.7e-06
B2,peptide microarray binding signal,"[1]; peptide modifications: H3K36me1 H3K37me1, binder concentration: 50 nM",0.00245 ± 4.3e-05
same,peptide microarray binding signal,"[1]; peptide modifications: H3K36me1 H3K37me1, binder concentration: 500 nM",0.0039 ± 0.00015
same,peptide microarray binding signal,"[2]; peptide modifications: H3K36me1 H3K37me1, binder concentration: 10 nM",0.00424 ± 0.00021
same,peptide microarray binding signal,"[2]; peptide modifications: H3K36me1 H3K37me1, binder concentration: 100 nM",0.000496 ± 9.7e-06
same,peptide microarray binding signal,[3]; [7],0.000189 ± 2e-06
same,peptide microarray binding signal,[3]; [8],0.00559 ± 0.0011
same,peptide microarray binding signal,[4]; [7],0.00157 ± 0.00052
same,peptide microarray binding signal,[4]; [8],0.00254 ± 0.00014
B3,peptide microarray binding signal,"[1]; peptide modifications: H3T32ph H3K36me3, binder concentration: 50 nM",0.00426 ± 9.2e-05
same,peptide microarray binding signal,"[1]; peptide modifications: H3T32ph H3K36me3, binder concentration: 500 nM",0.00686 ± 0.00012
same,peptide microarray binding signal,"[2]; peptide modifications: H3T32ph H3K36me3, binder concentration: 10 nM",0.00925 ± 0.00068
same,peptide microarray binding signal,"[2]; peptide modifications: H3T32ph H3K36me3, binder concentration: 100 nM",0.0248 ± 0.0061
same,peptide microarray binding signal,[3]; [9],0.0335 ± 0.008
same,peptide microarray binding signal,[3]; [10],0.0116 ± 0.0022
same,peptide microarray binding signal,[4]; [9],0.0489 ± 0.013
same,peptide microarray binding signal,[4]; [10],0.0155 ± 0.0012
B4,peptide microarray binding signal,"[1]; peptide modifications: H3T32ph H3K36me2, binder concentration: 50 nM",0.00313 ± 0.0002
same,peptide microarray binding signal,"[1]; peptide modifications: H3T32ph H3K36me2, binder concentration: 500 nM",0.00695 ± 0.00032
same,peptide microarray binding signal,"[2]; peptide modifications: H3T32ph H3K36me2, binder concentration: 10 nM",0.0113 ± 0.00095
same,peptide microarray binding signal,"[2]; peptide modifications: H3T32ph H3K36me2, binder concentration: 100 nM",0.0184 ± 0.00072
same,peptide microarray binding signal,[3]; [11],0.00266 ± 8.2e-05
same,peptide microarray binding signal,[3]; [12],0.00262 ± 0.00017
same,peptide microarray binding signal,[4]; [11],0.00142 ± 7.1e-05
same,peptide microarray binding signal,[4]; [12],0.00127 ± 1.3e-05
B5,peptide microarray binding signal,"[1]; peptide modifications: H3K37ac, binder concentration: 50 nM",0.00991 ± 0.00064
same,peptide microarray binding signal,"[1]; peptide modifications: H3K37ac, binder concentration: 500 nM",0.0214 ± 0.0021
same,peptide microarray binding signal,"[2]; peptide modifications: H3K37ac, binder concentration: 10 nM",0.0263 ± 0.00079
same,peptide microarray binding signal,"[2]; peptide modifications: H3K37ac, binder concentration: 100 nM",0.0376 ± 0.0021
same,peptide microarray binding signal,[3]; [13],0.0146 ± 0.0013
same,peptide microarray binding signal,[3]; [14],0.014 ± 0.00079
same,peptide microarray binding signal,[4]; [13],0.0131 ± 0.00032
same,peptide microarray binding signal,[4]; [14],0.00663 ± 0.00069
B6,peptide microarray binding signal,"[1]; peptide modifications: H3T32ph, binder concentration: 50 nM",0.004984 ± 4.8e-05
same,peptide microarray binding signal,"[1]; peptide modifications: H3T32ph, binder concentration: 500 nM",0.0106 ± 0.00088
same,peptide microarray binding signal,"[2]; peptide modifications: H3T32ph, binder concentration: 10 nM",0.00812 ± 0.00079
same,peptide microarray binding signal,"[2]; peptide modifications: H3T32ph, binder concentration: 100 nM",0.0157 ± 0.0015
same,peptide microarray binding signal,[3]; [15],0.00115 ± 3.8e-05
same,peptide microarray binding signal,[3]; [16],0.001484 ± 1.4e-05
same,peptide microarray binding signal,[4]; [15],0.000574 ± 2.6e-05
same,peptide microarray binding signal,[4]; [16],0.0011 ± 1.1e-05
B7,peptide microarray binding signal,"[1]; peptide modifications: H3K36me3 H3K37me2, binder concentration: 50 nM",0.002539 ± 1.1e-05
same,peptide microarray binding signal,"[1]; peptide modifications: H3K36me3 H3K37me2, binder concentration: 500 nM",0.00462 ± 0.00097
same,peptide microarray binding signal,"[2]; peptide modifications: H3K36me3 H3K37me2, binder concentration: 10 nM",0.00471 ± 0.0004
same,peptide microarray binding signal,"[2]; peptide modifications: H3K36me3 H3K37me2, binder concentration: 100 nM",0.00347 ± 0.00061
same,peptide microarray binding signal,[3]; [17],0.00132 ± 0.00026
same,peptide microarray binding signal,[3]; [18],0.00805 ± 0.0039
same,peptide microarray binding signal,[4]; [17],0.00571 ± 0.0035
same,peptide microarray binding signal,[4]; [18],0.00363 ± 0.00092
B8,peptide microarray binding signal,"[1]; peptide modifications: H3K36me2 H3K37me2, binder concentration: 50 nM",0.00185 ± 1.5e-05
same,peptide microarray binding signal,"[1]; peptide modifications: H3K36me2 H3K37me2, binder concentration: 500 nM",0.00476 ± 0.00025
same,peptide microarray binding signal,"[2]; peptide modifications: H3K36me2 H3K37me2, binder concentration: 10 nM",0.00501 ± 0.00021
same,peptide microarray binding signal,"[2]; peptide modifications: H3K36me2 H3K37me2, binder concentration: 100 nM",0.00227 ± 0.00036
same,peptide microarray binding signal,[3]; [19],0.000396 ± 7e-06
same,peptide microarray binding signal,[3]; [20],0.000799 ± 5.8e-05
same,peptide microarray binding signal,[4]; [19],0.00267 ± 8.5e-05
same,peptide microarray binding signal,[4]; [20],0.00104 ± 2.8e-05
B9,peptide microarray binding signal,"[1]; peptide modifications: H3T32ph H3K36ac, binder concentration: 50 nM",0.00502 ± 0.00015
same,peptide microarray binding signal,"[1]; peptide modifications: H3T32ph H3K36ac, binder concentration: 500 nM",0.0116 ± 0.0013
same,peptide microarray binding signal,"[2]; peptide modifications: H3T32ph H3K36ac, binder concentration: 10 nM",0.0123 ± 0.00025
same,peptide microarray binding signal,"[2]; peptide modifications: H3T32ph H3K36ac, binder concentration: 100 nM",0.023 ± 0.0019
same,peptide microarray binding signal,[3]; [21],0.00191 ± 0.00028
same,peptide microarray binding signal,[3]; [22],0.00257 ± 0.00023
same,peptide microarray binding signal,[4]; [21],0.00193 ± 0.00036
same,peptide microarray binding signal,[4]; [22],0.00167 ± 0.00013
B10,peptide microarray binding signal,"[1]; peptide modifications: H3K36me3 H3K37ac, binder concentration: 50 nM",0.00197 ± 6.4e-05
same,peptide microarray binding signal,"[1]; peptide modifications: H3K36me3 H3K37ac, binder concentration: 500 nM",0.00643 ± 0.0006
same,peptide microarray binding signal,"[2]; peptide modifications: H3K36me3 H3K37ac, binder concentration: 10 nM",0.00603 ± 7.6e-05
same,peptide microarray binding signal,"[2]; peptide modifications: H3K36me3 H3K37ac, binder concentration: 100 nM",0.00128 ± 0.00011
same,peptide microarray binding signal,[3]; [23],0.000566 ± 6.2e-05
same,peptide microarray binding signal,[3]; [24],0.00856 ± 0.0042
same,peptide microarray binding signal,[4]; [23],0.0143 ± 0.0012
same,peptide microarray binding signal,[4]; [24],0.00617 ± 0.0014
